# According to the supplement of paper PMC8728848:
# The entries come from a sample that favours the strongest signals as a whole.
# B1: LCA (Lens culinaris), P02870 (protein)
# chain: MASLQTQMISFYLIFLSILLTTIFFFKVNSTETTSFSITKFSPDQKNLIFQGDGYTTKGKLTLTKAVKSTVGRALYSTPIHIWDRDTGNVANFVTSFTFVIDAPSSYNVADEFTFFIAPVDTKPQTGGGYLGVFNSKEYDKTSQTVAVEFDTFYNAAWDPSNKERHIGIDVNSIKSVNTKSWNLQNGERANVVIAFNAATNVLTVTLTYPNSLEEENVTSYTLNEVVPLKDVVPEWVRIGFSATTGAEFAAHEVHSWSFHSELGGTSSSKQAADA
# How the values were obtained:
# Assay in all cases: glycan array binding signal (z-score within array); higher = stronger binding
# Conditions in all cases: glycan notation: IUPAC condensed, linker removed
# [1] = target: GlcNAc(a1-4)Gal(b1-4)GlcNAc(b1-3)Gal(b1-4)Glc
# Summary of the method: (§1)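 Glycan array data were curated from 3228 arrays in the Consortium for Functional Glycomics database and kept only where the protein sequence was available. Glycan names were converted to IUPAC-condensed notation, and columns mapping to the same glycan were averaged. The binding signal is a within-array Z-score, averaged across arrays of the same protein sequence at different concentrations or buffers and across linkers. Negative Z-scores can be read as non-binding.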
# [2] = target: GlcNAc(b1-2)Man(a1-3)[GlcNAc(b1-2)Man(a1-6)]Man(b1-4)GlcNAc(b1-4)[Fuc(a1-6)]GlcNAc
# Summary of the method: as §1
# [3] = target: GlcNAc(b1-2)[GlcNAc(b1-6)]Man(a1-6)[GlcNAc(b1-2)Man(a1-3)]Man(b1-4)GlcNAc(b1-4)[Fuc(a1-6)]GlcNAc
# Summary of the method: as §1
# [4] = target: GlcNAc(b1-3)Gal(b1-4)GlcNAc(b1-2)Man(a1-3)[GlcNAc(b1-3)Gal(b1-4)GlcNAc(b1-2)Man(a1-6)]Man(b1-4)GlcNAc(b1-4)[Fuc(a1-6)]GlcNAc
# Summary of the method: as §1
# [5] = target: GlcNAc(b1-3)Gal(b1-4)GlcNAc(b1-3)Gal(b1-4)GlcNAc
# Summary of the method: as §1
# [6] = target: GlcNAc(b1-3)Gal(b1-4)GlcNAc(b1-3)Gal(b1-4)GlcNAc(b1-3)Gal(b1-4)GlcNAc(b1-3)Gal(b1-4)GlcNAc(b1-2)Man(a1-3)[GlcNAc(b1-3)Gal(b1-4)GlcNAc(b1-3)Gal(b1-4)GlcNAc(b1-3)Gal(b1-4)GlcNAc(b1-3)Gal(b1-4)GlcNAc(b1-2)Man(a1-6)]Man(b1-4)GlcNAc(b1-4)[Fuc(a1-6)]GlcNAc
# Summary of the method: as §1
# GlcNAc(b1-3)GalNAc = target: GlcNAc(b1-3)GalNAc
# Summary of the method: as §1
# [7] = target: GlcNAc(b1-4)GlcNAc(b1-4)GlcNAc
# Summary of the method: as §1
# [8] = target: Kdn(a2-3)Gal(b1-4)[Fuc(a1-3)]GlcNAc
# Summary of the method: as §1
# [9] = target: Man(a1-2)Man(a1-3)[Man(a1-2)Man(a1-6)]Man(a1-6)[Man(a1-2)Man(a1-2)Man(a1-3)]Man
# Summary of the method: as §1
# [10] = target: Man(a1-2)Man(a1-3)[Man(a1-6)]Man(a1-6)[Man(a1-2)Man(a1-3)]Man(b1-4)GlcNAc(b1-4)GlcNAc
# Summary of the method: as §1
# [11] = target: Man(a1-3)[Man(a1-6)]Man(b1-4)GlcNAc(b1-4)[Fuc(a1-6)]GlcNAc
# Summary of the method: as §1
# [12] = target: Neu5Ac(a2-3)Gal(b1-4)GlcNAc(b1-2)Man(a1-3)[GlcNAc(b1-4)][Neu5Ac(a2-3)Gal(b1-4)GlcNAc(b1-2)Man(a1-6)]Man(b1-4)GlcNAc(b1-4)GlcNAc
# Summary of the method: as §1
# [13] = target: Neu5Ac(a2-3)Gal(b1-4)GlcNAc(b1-3)Gal(b1-4)GlcNAc(b1-3)Gal(b1-4)GlcNAc
# Summary of the method: as §1
# [14] = target: Neu5Ac(a2-3)Gal(b1-4)[Fuc(a1-3)]GlcNAc(b1-6)[Gal(b1-3)]GalNAc
# Summary of the method: as §1
# [15] = target: Neu5Ac(a2-3)[GalNAc(b1-4)]Gal(b1-4)Glc
# Summary of the method: as §1
# [16] = target: Neu5Ac(a2-3)[GalNAc(b1-4)]Gal(b1-4)GlcNAc(b1-3)GalNAc
# Summary of the method: as §1
# [17] = target: Neu5Ac(a2-6)Gal(b1-3)GlcNAc(b1-3)[Gal(b1-4)GlcNAc(b1-6)]Gal(b1-4)Glc
# Summary of the method: as §1
# [18] = target: Neu5Ac(a2-6)Gal(b1-4)GlcNAc
# Summary of the method: as §1
# [19] = target: Neu5Ac(a2-6)Gal(b1-4)GlcNAc(b1-2)Man(a1-3)[Gal(b1-4)GlcNAc(b1-2)Man(a1-6)]Man(b1-4)GlcNAc(b1-4)GlcNAc
# Summary of the method: as §1
# [20] = target: Neu5Ac(a2-6)Gal(b1-4)GlcNAc(b1-2)Man(a1-3)[Man(a1-6)]Man(b1-4)GlcNAc(b1-4)GlcNAc
# Summary of the method: as §1
# [21] = target: Neu5Ac(a2-6)Gal(b1-4)GlcNAc(b1-2)Man(a1-3)[Neu5Ac(a2-6)Gal(b1-4)GlcNAc(b1-2)Man(a1-6)]Man(b1-4)GlcNAc(b1-4)[Fuc(a1-6)]GlcNAc
# Summary of the method: as §1
# [22] = target: Neu5Ac(a2-6)Gal(b1-4)GlcNAc(b1-3)Gal(b1-4)GlcNAc(b1-3)GalNAc
# Summary of the method: as §1
# [23] = target: Neu5Ac(a2-8)Neu5Ac(a2-3)Gal(b1-4)GlcNAc
# Summary of the method: as §1
# [24] = target: Neu5Gc(a2-3)Gal(b1-3)[Fuc(a1-4)]GlcNAc
# Summary of the method: as §1
# [25] = target: Neu5Gc(a2-3)Gal(b1-4)GlcNAc
# Summary of the method: as §1
binder,measurement,setting,value
B1,glycan array binding signal (z-score),[1],-0.135
same,glycan array binding signal (z-score),[2],5.54
same,glycan array binding signal (z-score),[3],8.45
same,glycan array binding signal (z-score),[4],5.29
same,glycan array binding signal (z-score),[5],-0.199
same,glycan array binding signal (z-score),[6],3.94
same,glycan array binding signal (z-score),GlcNAc(b1-3)GalNAc,-0.209
same,glycan array binding signal (z-score),[7],-0.184
same,glycan array binding signal (z-score),[8],-0.228
same,glycan array binding signal (z-score),[9],1.19
same,glycan array binding signal (z-score),[10],2.09
same,glycan array binding signal (z-score),[11],6.07
same,glycan array binding signal (z-score),[12],-0.262
same,glycan array binding signal (z-score),[13],-0.228
same,glycan array binding signal (z-score),[14],-0.145
same,glycan array binding signal (z-score),[15],-0.235
same,glycan array binding signal (z-score),[16],0.102
same,glycan array binding signal (z-score),[17],-0.232
same,glycan array binding signal (z-score),[18],-0.202
same,glycan array binding signal (z-score),[19],-0.188
same,glycan array binding signal (z-score),[20],-0.239
same,glycan array binding signal (z-score),[21],4.04
same,glycan array binding signal (z-score),[22],-0.224
same,glycan array binding signal (z-score),[23],-0.237
same,glycan array binding signal (z-score),[24],-0.207
same,glycan array binding signal (z-score),[25],-0.219
